Data as given in PubChem BioAssay AID1159580 (chemical genetic matrix, 2015).
Values joined by “and” are separate entries in the source; they are usually repeats but may differ in a detail not shown here. Equal values may be shown once. Screen size: about 5,500 compounds; about 2,000 (36%) were called active. About 18% were inconclusive and are not listed. No stated cut-off is given here; in the data, active means normalized growth mostly below about 0.91 (no sharp cut-off); inconclusive means no clear call, values can overlap the other calls; inactive means mostly above about 0.92. Some of the results follow.

Experiment: chemical genetic growth profiling, strain panel (AID 1159580);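 further: tested at 20 µM; growth read once vehicle control cultures reached saturation at 30 °C; 1 = growth at the plate median or of vehicle wells; lower values mean less growth of the strain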
Settings: S. cerevisiae deletion strains, growth OD

Measured: normalized growth

CC(C)(S)[C@@H](N)C(=O)O
inactive: locus YAL013W, strain DEP1, active compounds read low 1.02 | locus YAL021C, strain ccr4, active compounds read low 1.01 | locus YAL026C, strain drs2, active compounds read low 1.01 | locus YAL030W, strain snc1, active compounds read low 1.01 | locus YBL061C, strain skt5, active compounds read low 1 | locus YBR009C, strain hhf1, active compounds read low 0.992 | locus YBR021W, strain FUR4, active compounds read low 1.03 | locus YBR023C, strain chs3, active compounds read low 1.01 | locus YBR171W, strain sec66, active compounds read low 1.01 | locus YBR229C, strain ROT2, active compounds read low 1.01 | locus YBR231C, strain swc5, active compounds read low 1 | locus YBR279W, strain paf1, active compounds read low 0.997 | locus YCL011C, strain gbp2, active compounds read low 1 | locus YCL016C, strain dcc1, active compounds read low 1 | locus YCL029C, strain bik1, active compounds read low 0.991 | locus YCL061C, strain MRC1, active compounds read low 1.01 | locus YCL069W, strain vba3, active compounds read low 0.993 | locus YCR088W, strain abp1, active compounds read low 1.01 | locus YDL005C, strain med2, active compounds read low 0.995 | locus YDL035C, strain GPR1, active compounds read low 1.01 | locus YDL040C, strain nat1, active compounds read low 1 | locus YDL074C, strain BRE1, active compounds read low 1.03 | locus YDL101C, strain DUN1, active compounds read low 1.03 | locus YDL134C, strain PPH21, active compounds read low 1.01 | locus YDL185W, strain tfp1, active compounds read low 0.988 | locus YDL192W, strain arf1, active compounds read low 0.984 | locus YDR001C, strain nth1, active compounds read low 1 | locus YDR069C, strain doa4, active compounds read low 0.997 | locus YDR101C, strain arx1, active compounds read low 0.986 | locus YDR137W, strain rgp1, active compounds read low 1.05 | locus YDR150W, strain NUM1, active compounds read low 1.01 | locus YDR159W, strain sac3, active compounds read low 0.994 | locus YDR162C, strain NBP2, active compounds read low 1 | locus YDR195W, strain ref2 0.997 | locus YDR297W, strain sur2, active compounds read low 1.01 | locus YDR318W, strain mcm21, active compounds read low 0.994 | locus YDR334W, strain swr1, active compounds read low 1.01 | locus YDR335W, strain msn5, active compounds read low 0.986 | locus YDR388W, active compounds read low 0.991 | locus YDR392W, strain spt3, active compounds read low 0.96 | locus YDR502C, strain sam2, active compounds read low 0.996 | locus YEL003W, strain gim4, active compounds read low 0.995 | locus YEL037C, strain rad23, active compounds read low 1 | locus YEL061C, strain CIN8 (second series), active compounds read low 0.995 | locus YEL061C, strain CIN8, active compounds read low 1.01 | locus YER015W, strain faa2, active compounds read low 1.01 | locus YER016W, strain bim1, active compounds read low 0.994 | locus YER110C, active compounds read low 0.989 | locus YER111C, strain swi4, active compounds read low 1.01 | locus YER155C, strain BEM2 (second series), active compounds read low 0.985 | locus YER155C, strain BEM2, active compounds read low 1.01 | locus YER167W, strain BCK2, active compounds read low 1.01 | locus YFR010W, strain ubp6, active compounds read low 0.998 | locus YGL078C, strain dbp3, active compounds read low 0.991 | locus YGL086W, strain mad1, active compounds read low 0.995 | locus YGL167C, strain pmr1, active compounds read low 1 | locus YGL173C, strain kem1, active compounds read low 1 | locus YGL227W, strain vid30, active compounds read low 0.992 | locus YGL240W, strain doc1, active compounds read low 1.01 | locus YGL248W, strain PDE1, active compounds read low 1.02 | locus YGL253W, strain hxk2, active compounds read low 0.993 | locus YGR135W, strain pre9, active compounds read low 0.989 | locus YGR252W, strain gcn5, active compounds read low 1.01 | locus YHR013C, strain ard1, active compounds read low 1 | locus YHR027C, strain rpn1, active compounds read low 1.03 | locus YHR030C, strain SLT2, active compounds read low 1.01 and 0.999 | locus YHR079C, strain IRE1 (second series), active compounds read low 0.987 | locus YHR079C, strain IRE1, active compounds read low 0.982 | locus YHR094C, strain hxt1, active compounds read low 0.986 | locus YHR129C, strain ARP1, active compounds read low 1.01 | locus YHR142W, strain chs7, active compounds read low 1.01 | locus YHR200W, strain rpn10, active compounds read low 1 | locus YIL066C, strain RNR3, active compounds read low 1.01 | locus YIL073C, strain SPO22, active compounds read low 0.975 | locus YIL125W, strain kgd1, active compounds read low 0.997 | locus YIR030C, strain dcg1, active compounds read low 0.989 | locus YJL092W, strain hpr5, active compounds read low 1 | locus YJL095W, strain BCK1 (second series), active compounds read low 1 | locus YJL095W, strain BCK1, active compounds read low 1.05 and 1 | locus YJL115W, strain asf1, active compounds read low 0.995 | locus YJL129C, strain trk1, active compounds read low 0.987 | locus YJL134W, strain LCB3, active compounds read low 1.01 | locus YJL154C, strain vps35, active compounds read low 0.994 | locus YJL164C, strain tpk1, active compounds read low 1.01 | locus YJL166W, strain qcr8, active compounds read low 1.01 | locus YJL168C, strain set2, active compounds read low 0.999 | locus YJL187C, strain SWE1 (second series), active compounds read low 1.01 | locus YJL187C, strain SWE1, active compounds read low 1
